MITF TRPM1 HTS = increases MITF-driven TRPM1 promoter luciferase signal; AID 588334; activation, % at 12.5 µM; 300,000 compounds, 0.75% hits; SK-MEL-5 TRPM1-promoter luciferase, 24 h; % of positive control, neutral wells = 0;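 active = mean activation of at least 80% with every replicate also reaching 80%; inconclusive = mean reaches 80% but some replicate falls short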;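 also: 0% = neutral control wells and 100% = parthenolide positive control wells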
HSF1 inh = HSF1 inhibition. NIH3T3-HGL HSE-luciferase, MG132-induced, luminescence 8 h; stronger effect = lower value. activity change, negative = inhibition, % at 7.5 µM (by protocol). 300,000 compounds, 0.77% hits;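 active = more than half of replicate wells show activity change below -50%, luminescence cut by over half; inconclusive = some wells, but at most half, below -50%; inactive = no replicate well below -50%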;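 also: luciferase reports HSF-1 transcriptional activity via heat shock element; 0% = median of DMSO wells and -100% = zero luminescence signal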
SMARCA2 act = activators of SMARCA2 function; activation, % at 9.1 µM; 370,000 compounds, 1% hits; AID 652017; MG213 cells, MMTV-luciferase reporter, dexamethasone, overnight; in the data active = activation above about 7.8%;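 also: 0% = vehicle wells and 100% = reference activator wells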
HSF-1 act = increases HSF-1 driven luciferase reporter signal; NIH3T3-HGL HSF-1 luciferase reporter, MG132, 8 h; 100% = twice DMSO control signal; activation, % at 9 µM; 300,000 compounds, 1.7% hits; AID 504408;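 active = mean replicate activation of at least 50% with a set share of replicates each reaching 50%; inconclusive = only one of those two conditions met; inactive = mean below 50% and too few replicates reaching it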;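 also: 0% = median of the neutral control wells and 100% = twice that signal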
esBAF inh = inhibitors of esBAF chromatin remodeling in mouse ES cells | AID 602393 | 350,000 compounds, 2% hits | reporter increase, % at 12.5 µM | Bmi1-luciferase knock-in reporter, 24 h; 100% = twice the neutral-well signal; in the data active = activation above about 40%; inconclusive = no clear call, values can overlap the other calls;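 also: 0% = median of the plate's neutral control wells and 100% = double that signal; a rise in the Bmi1 reporter signal indicates esBAF inhibition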
Wnt bcat act = Wnt/beta-catenin pathway activation; 300,000 compounds, 1.2% hits; activation, % at 9.35 µM; Wnt/beta-catenin reporter cell assay, activator, plate reader; in the data active = activation above about 30%, passing the limit was not always enough; inconclusive = no clear call, values can overlap the other calls;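 also: 0% = neutral control wells and 100% = positive control wells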
* = called active by the depositor; ? = inconclusive; . = not tested or not shown. Sampled rows, rich in hits. Any-hit rate of the full collection: about 4.3%.

SMILES	MITF TRPM1 HTS	HSF1 inh	SMARCA2 act	HSF-1 act	esBAF inh	Wnt bcat act
Clc1nc(Nc2ccccc2)nc(Nc2ccccc2)n1	21	18	2	25	?	49*
CO[C@@H]1CN(C)C(=O)c2ccc(NC(=O)C3CC3)cc2OC[C@@H](C)N(Cc2cncnc2)C[C@@H]1C	.	.	.	.	0	.
COc1cc(NC(=O)C2CCN(S(=O)(=O)c3ccc(Cl)cc3)CC2)ccc1-n1cnnn1	-3	-6	1	29	-5	2
CN(C)C(=O)c1ccc(-c2ccc([C@@H]3[C@H](CO)N4CCCCN(Cc5ccncc5)C[C@@H]34)cc2)cc1	.	.	.	.	13	.
CCN1C(=O)/C(=C/c2ccc(N3CCCC3)cc2)NC1=S	49	3	-2	8	49*	16
COC(=O)c1cc(=O)n(-c2ccc(F)cc2)c(=Nc2ccc(F)cc2)s1	-23	48	-2	57*	30	3
O=C(C[C@H]1CC[C@H]2[C@@H](COC[C@H](O)CN2C(=O)Nc2ccc(F)cc2)O1)NCCCN1CCOCC1	.	.	.	.	2	.
Cc1ccccc1NC(=S)NNC(=O)c1ccco1	-3	7	0	-16	4	-2
C[C@H](CO)N1C[C@H](C)[C@@H](CN(C)C(=O)Nc2ccc(F)cc2)OCCCC[C@H](C)Oc2ccc(NS(=O)(=O)c3ccc(F)cc3)cc2C1=O	.	.	.	.	0	.
COc1cc(CNc2ccc3[nH]c(=O)[nH]c3c2)ccc1OCc1ccccc1F	26	18	-3	22	47*	0
N[C@@H](Cc1c[nH]c2ccccc12)C(=O)O	.	-37	.	-49	.	.
C[C@@H]1CN([C@@H](C)CO)C(=O)c2cc(C#CC3CCCCC3)cnc2O[C@@H]1CN(C)S(=O)(=O)c1ccccc1	.	.	.	.	-2	.
Cc1ccc2nc(-c3ccc(NC(=O)CN4CCN(c5ccccn5)CC4)cc3)sc2c1	.	1	7	-11	.	36*
O=c1c2ccccc2nc(/C=C/c2ccc(Br)cc2)n1CCO	.	2	-2	18	.	3
O=C(NCc1cccs1)Nc1cccc(Cl)c1	42	5	1	-7	59*	.
Cc1ccc(S(=O)(=O)Nc2cccc3c2O[C@H](CN(C)Cc2ccc(-c4ccccc4)cc2)[C@@H](C)CN([C@@H](C)CO)C3=O)cc1	.	.	.	.	-1	.
Cc1cccc(NC(=O)CSc2nnc(-c3cc(C)n(-c4ccccc4)c3C)o2)c1C	3	-30	-7	-45	-35	.
CCc1ccc(CNc2ccc3c(c2)ncn3CC)cc1	91*	7	1	-9	75*	29
CC(=O)c1c(C)[nH]c(C(=O)OCc2ccc([N+](=O)[O-])cc2)c1C	26	12	-2	30	41*	10
CO[C@H]1CN(C)C(=O)c2cc(NS(=O)(=O)c3ccccc3C)ccc2OC[C@H](C)NC[C@@H]1C	.	.	.	.	2	.
C[C@H]1CN([C@@H](C)CO)S(=O)(=O)c2ccc(C3=CCCCC3)cc2O[C@H]1CN(C)C(=O)C1CC1	.	.	.	.	2	.
COc1ccc(NC(=O)Nc2ccc3c(c2)C(=O)N([C@H](C)CO)C[C@@H](C)[C@H](CN(C)C(=O)Nc2ccc4c(c2)OCO4)O3)cc1	.	.	.	.	4	.
CC1Sc2ccc(S(=O)(=O)CCC(=O)N3CCCCC3)cc2NC1=O (stereo not given)	1	-6	-3	-15	1	-2
Cc1cccc(NC(=O)NNC(=O)c2cc(-c3ccccc3Cl)nc3ccccc23)c1	-1	0	.	11	0	.
O=C(Nc1ccc(Cl)cc1)Nc1nnc(-c2ccncc2)s1	-7	-16	-1	-7	.	-1
SMILES	MITF TRPM1 HTS	HSF1 inh	SMARCA2 act	HSF-1 act	esBAF inh	Wnt bcat act
COc1cccc(NC(=O)N2C[C@H](O)COC[C@@H]3O[C@@H](CC(=O)NC4CCC4)CC[C@H]32)c1	.	.	.	.	1	.
Cc1cc([N+](=O)[O-])ccc1NC(=O)/C=C/c1cccs1	70	14	3	24	.	35*
COc1cc(C(=O)Nc2nc3ccccc3[nH]2)cc(OC)c1OC	5	1	-2	2	15	.
COc1ccc(OC)c(N(C(=O)c2snc(C(N)=O)c2N)C(C(=O)NCc2ccccc2)c2ccc(O)cc2)c1 (stereo not given)	-2	6	0	0	0	1
COc1cccc(CSc2nc3ccccc3[nH]2)c1	74	63	3	112*	54*	59*
C[C@@H]1CN([C@H](C)CO)C(=O)c2cc(NS(=O)(=O)c3ccccc3)ccc2O[C@@H](C)CCCCO[C@@H]1CN(C)S(C)(=O)=O	.	.	.	.	-5	.
Cc1c(O)ccc(C(=O)COc2ccc(F)cc2)c1O	?	16	2	24	80*	.
C[C@H]1CN([C@@H](C)CO)C(=O)Cc2cc(NC(=O)Cc3cn(C)c4ccccc34)ccc2O[C@H]1CN(C)S(C)(=O)=O	.	.	.	.	-1	.
O=C(Nc1ccc2c(c1)OCO2)c1cc(C2CCCCN2S(=O)(=O)c2cccs2)on1 (stereo not given)	.	.	-2	.	26	-3
O=c1c2ccccc2nnn1COc1ccc(F)cc1Cl	26	62	1	84*	.	3
COc1ccc(C(=O)NCc2nnc(SCC(=O)N3CCC(C)CC3)o2)cc1OC	-5	-67*	-3	-74	.	.
Cc1cc(C(=O)COc2ccccc2[N+](=O)[O-])c(C)n1C1CC1	24	22	0	7	.	?
Cc1cc(C(=O)COc2ccccc2C(N)=O)c(C)n1C1CC1	23	11	2	23	.	39*
COc1ccccc1CNC(=O)c1ccc(-c2ccccc2C(F)(F)F)o1	25	8	1	23	20	9
CCOC(=O)c1c(C)c(C(=O)NCc2cccnc2)c(C)n1C	1	-3	-2	-2	9	-2
CCOc1cc2c(cc1OCC)C(c1ccc(OC)cc1)N(c1ccccc1)C(=O)C2 (stereo not given)	16	-85*	-2	-90	.	-1
O=C(Nc1nc(-c2ccccn2)cs1)c1cc(Cl)ccc1[N+](=O)[O-]	-78	34	-11	70*	.	-2
c1cc(-c2cc3nc(NCC4CC4)ccn3n2)ccc1OCCN1CCOCC1	.	.	0	.	46*	4
COCc1cc(C)nc2sc(C(=O)Nc3cccc(OC)c3)c(N)c12	.	26	6	45	67*	-2
CN(C)c1ccc(/C=N\Nc2nc(-c3ccccc3)cc(=O)[nH]2)cc1	16	-73*	-1	-79	.	2
C(=NN1CCCCCC1)c1ccc2c(c1)OCO2	23	.	1	.	19	33*
N#Cc1c(SCC(=O)Nc2ccc(Cl)cc2Cl)sc2c(O)cc(=O)[nH]c12	11	1	7.8*	-8	-4	1
Cc1ccc(C(=O)Nc2nc(=O)n(C(=O)c3ccccc3C)s2)cc1	22	9	1	2	60*	.
CC1(C)CC(=O)C(C2C3=C(CC(C)(C)CC3=O)OC3=C2C(=O)CC(C)(C)C3)=C(O)C1	.	23	-5	67*	.	4
CCCc1cc(=O)n2[nH]c(-c3cccc(Br)c3)cc2n1	.	27	1	46	52*	7
